Experimental data from PubChem BioAssay (NCI).
The panel holds about 79,000 compounds, 15% with a hit somewhere; the sample as a whole holds those more often. Unmarked numbers belong to inactive results. Activity calls are given as the source filed them. No stated cut-off is given here; in the data, active means growth inhibition above about 70%; inactive means the rest.

Assays:
[1] = NCI Yeast Anticancer Drug Screen. Data for the rad50 strain (AID 155);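 further: 0% = growth of vehicle-only cultures of the same strain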; settings: S. cerevisiae rad50 strain growth inhibition; at 50.0 µM; active compounds read high
How it was run: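 Relative growth inhibition (compound vs vehicle) was measured in yeast with a defined repair-gene alteration.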

[2] = NCI Yeast Anticancer Drug Screen. Data for the mec2-1 strain (AID 157); settings: S. cerevisiae mec2-1 strain, at 50.0 µM, active compounds read high
How it was run: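 Using mec2-1 yeast: add compound, measure growth, express inhibition versus vehicle-treated cultures.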

[3] = NCI Yeast Anticancer Drug Screen. Data for the sgs1 mgt1 strain (AID 161);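 further: 0% = growth of cultures given vehicle only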; settings: S. cerevisiae sgs1 mgt1 strain, at 50.0 µM, active compounds read high
How it was run: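 Percent growth inhibition was derived by comparing compound-exposed mutant yeast with vehicle-exposed cultures. The strain carries alterations in DNA damage repair.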

[4] = NCI Yeast Anticancer Drug Screen. Data for the cln2 rad14 strain (AID 165);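 further: 0% = growth equal to vehicle treated cultures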; settings: S. cerevisiae cln2 rad14 strain, at 50.0 µM, active compounds read high
How it was run: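 Yeast strain cln2 rad14, bearing defects in cell cycle control and DNA repair, serves as the test system; values reflect growth inhibition compared with vehicle.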

[5] = NCI Yeast Anticancer Drug Screen. Data for the bub3 strain (AID 167); settings: S. cerevisiae bub3 mutant strain, at 50.0 µM, active compounds read high
How it was run: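 Screening used yeast with an engineered genetic alteration affecting cell cycle control. Compound-exposed cultures were compared with vehicle cultures, and reduced growth was taken as inhibition.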

[6] = NCI Yeast Anticancer Drug Screen. Data for the mlh1 rad18 strain (AID 175); settings: S. cerevisiae mlh1 rad18 strain growth inhibition; at 50.0 µM; active compounds read high
How it was run: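 Steps: expose repair-defective yeast to compound; measure growth; express inhibition against vehicle-treated controls.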

| Compound | growth inhibition [1] | growth inhibition [2] | growth inhibition [3] | growth inhibition [4] | growth inhibition [5] | growth inhibition [6] |
| --- | --- | --- | --- | --- | --- | --- |
| COC(=O)C(Cc1nc2ccc(Cl)cc2[nH]c1=O)/C(=N/O)C(=O)Nc1cccc(Cl)c1C (centres undefined) | 22.6% | 0.95% | 0.85% | -40.9% | 0.3% | -4.55% |
| Nc1ccc(S(=O)(=O)Nc2cnc3c(Cl)cccc3n2)cc1 | -11% | 4.2% | 10.9% | -39.5% | 32.2% | -0.6% |
| COc1ccc(CC(N)C(=O)N(C)C2C(CO)OC(n3cnc4c(N(C)C)ncnc43)C2O)cc1 (centres undefined) | 5.3% | -10.8% | -8.7% | -25.7% | 2.3% | -7.45% |
| CCc1c2ccccc2cc2ccccc12 | -1% | 1.85% | -16.6% | 9.75% | 1.8% | -5.95% |
| CCN(CC)CCOc1cccc(O)c1 | -5.95% | -16.1% | -12.1% | -50.5% | -8.3% | -2.9% |
| O=C(N(Cc1ccccc1)c1ccccc1)C(Cl)(Cl)Cl | 65.4% | 76.8% (active) | 78% (active) | 30.1% | 67% | 78% (active) |
| CC1=C/C(=N\O)C(C(O)(C(F)(F)F)C(F)(F)F)C(C)(C)C1 (centres undefined) | -37.7% | -39% | -17.4% | -12.5% | -7.35% | 2.9% |
| CCCCN(CCCC)/C(=C/C(=O)OC)C(=O)OC | 20.1% | 8.55% | 10.1% | 14.2% | 26.9% | 13.6% |
| O=C(Nc1ccc(Cl)c(Cl)c1)c1ccc(Cl)cc1 | 2% | 11.3% | 7.65% | 8.2% | 19.1% | 13% |
| CCCCCCCCCCCCCCCCCC(=O)CC(=O)OCC | -1.25% | 1.15% | 3.5% | 17.9% | -10% | 4.25% |
| CC(Sc1ncnc2[nH]ncc12)C(N)=O (centres undefined) | -22.5% | -16.4% | -18.4% | -6.6% | 5% | 0.95% |
| CC(=O)SCCCCl | -9.25% | 2.1% | 11.2% | -1.25% | 8.25% | -11.3% |
| Nc1nc(CCC(=O)Nc2cccc(C(F)(F)F)c2)cc(-c2cccc3ccccc23)n1 | -15.2% | 17.4% | 29.1% | 0.8% | 23.1% | 2.3% |
| NC(N)=NS(=O)(=O)c1ccc(N)cc1 | 45% | 23.9% | 26.4% | 14.3% | 13.3% | 13% |
| CC(=O)OC1C(COC(N)=O)OC(n2c(-c3ccc(C)cc3)cc(-c3ccccc3)c(C#N)c2=O)C(OC(C)=O)C1OC(C)=O (centres undefined) | -18.4% | 7.25% | 4.75% | 22.4% | 26.9% | 11.3% |
| CC1(C)C(=O)CC1C(=O)O (centres undefined) | 4.55% | -0.25% | -0.45% | 12.3% | 7.5% | 8.75% |
| CCOC1(C)OC2OC(COC(c3ccccc3)(c3ccccc3)c3ccccc3)C(OC(=O)c3ccccc3)C(OC(=O)c3ccccc3)C2O1 (centres undefined) | -3.5% | 14% | 4.05% | -9.4% | -5.9% | 29.6% |
| O=C(NO)C(=O)NO | -0.65% | -2.95% | -1.9% | -19.4% | -20% | -16.8% |
| CCNc1ncnc2sc(SCc3ccccc3)nc12 | -39.3% | -20.8% | -12.7% | -0.6% | -31.1% | -37.1% |
